# S2 tox: Viability Counterscreen for Primary qHTS for Inhibitors of ATXN expression; S2 cells (HEK-293 line with an ATXN2-luciferase reporter) viability, CellTiter-Fluor protease fluorescence, 24 h; Potency, µM (series often up to 56.7 µM), hits mostly cytotoxic; 400,000 tested, 0.49% active; AID 651635, 2014; note: nearly all actives have a fitted effect of over 40% in size
# HepG2 viability: qHTS for Inhibitors of TGF-b: Cytotox Counterscreen. Potency, µM (doses to about 46.1 µM), hits mostly cytotoxic. 410,000 tested, 0.76% active. HepG2 CAGA-GFP viability, ATP luminescence, 18 h
#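 HepG2 CAGA-GFP cells (1000/well, DMEM with 1% FBS) received compound, then TGF-beta at 500 pg/mL final, and were incubated 18 hours at 37 degrees C. Viability was read by CellTiter-Glo luminescence. Media-only wells were set as complete cell-killing and DMSO as no toxicity.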
# TGFb SMAD3 inh: qHTS for Inhibitors of TGF-b; Potency, µM (top dose mostly 46.1 µM), hits mostly inhibitors; 410,000 tested, 1.2% active; HepG2 CAGA-GFP TGF-b/SMAD3 reporter, GFP fluorescence, 18 h; TGF-beta stimulated, 500 pg/mL final; note: nearly all actives have a fitted effect of over 65% in size
#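 HEPG2 CAGA-GFP reporter cells (1000/well, DMEM with 1% FBS) received compounds, then recombinant TGF-beta at 500 pg/mL final for 18 hours at 37 degrees C. Per-cell GFP summed per well was normalised to unstimulated and stimulated DMSO controls before curve fitting.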
# VP16 counter: VP16 counterscreen qHTS for inhibitors of ROR gamma transcriptional activity. Drosophila S2 Gal4-VP16 UAS-luciferase, luminescence, 20 h. Potency, µM (doses to about 53.6 µM), most hits filed as inhibitors. 310,000 tested, 3.5% active. AID 2546, 2010;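 note: Gal4-VP16 expression switched on by copper sulfate through the metallothionein promoter; nearly all actives have a fitted effect of over 50% in size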
# RORgamma inh: qHTS for inhibitors of ROR gamma transcriptional activity; Nuclear receptor ROR-gamma (Mus musculus), P51450; Drosophila S2 Gal4-RORgamma UAS-luciferase reporter, 20 h; Potency, µM (titrated, usually from 53.6 µM), actives largely listed as inhibitors; 310,000 tested, 5.4% active; note: nearly all actives have a fitted effect of over 60% in size
# Target sequence (P51450 whole entry, looked up, the tested form may be a part): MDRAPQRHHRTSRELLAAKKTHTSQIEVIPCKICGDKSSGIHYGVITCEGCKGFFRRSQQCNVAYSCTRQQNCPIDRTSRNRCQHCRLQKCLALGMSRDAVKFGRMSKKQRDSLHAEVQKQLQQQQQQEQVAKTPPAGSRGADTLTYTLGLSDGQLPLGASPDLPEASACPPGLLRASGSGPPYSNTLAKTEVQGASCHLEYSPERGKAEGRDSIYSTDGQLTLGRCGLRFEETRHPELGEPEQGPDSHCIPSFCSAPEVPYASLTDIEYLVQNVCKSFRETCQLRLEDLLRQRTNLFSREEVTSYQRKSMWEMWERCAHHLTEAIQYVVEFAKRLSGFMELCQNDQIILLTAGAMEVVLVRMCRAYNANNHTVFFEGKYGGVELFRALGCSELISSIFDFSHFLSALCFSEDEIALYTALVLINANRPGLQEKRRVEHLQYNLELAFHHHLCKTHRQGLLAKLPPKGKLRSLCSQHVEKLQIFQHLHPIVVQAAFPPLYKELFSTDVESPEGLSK
#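 Luminescence from a UAS-regulated Photinus luciferase reporter in stably transfected Drosophila Schneider cells is measured; decreased signal marks ROR gamma inhibition. Fusion expression is induced by 700 uM copper sulfate for 20 hr.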
# ATXN2 expr inh: Primary qHTS for Inhibitors of ATXN expression. AID 1745845, 2022. 360,000 tested, 0.72% active. HEK-293 ATXN2-luciferase reporter, luminescence, 24 h. Potency, µM (series often up to 57 µM), most hits filed as inhibitors; note: nearly all actives have a fitted effect of over 55% in size
#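 ATXN2-luciferase reporter cells (luciferase flanked by upstream and downstream ATXN2 gene portions) were treated 24 h at 37 °C with compounds at up to 57 uM. SteadyGlo luminescence gave expression; GF-AFC fluorescence gave viability.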
# Hits are given with their value; i = inactive; ? = inconclusive; nt = not tested or not shown; [ ] = dose if it differs, or a comment. The list is not random: actives were taken first. Their share in the collection is about 6.1%. Calls come from the whole dose curve; as a rule, active = well fitted curve in the direction sought with a large enough effect; inconclusive = small, poorly fitted or top-dose-only effect, or another doubt; inactive = no such curve, though single readings can be large; an effect the other way counts as inactive or inconclusive.
SMILES,S2 tox,HepG2 viability,TGFb SMAD3 inh,VP16 counter,RORgamma inh,ATXN2 expr inh
CC[C@H](C)[C@H]1O[C@]2(CC[C@@H]1C)C[C@@H]1C[C@@H](CC=C(C)[C@@H](O[C@H]3C[C@H](OC)[C@@H](O[C@H]4C[C@H](OC)[C@@H](O)[C@H](C)O4)[C@H](C)O3)[C@@H](C)C=CC=C3CO[C@@H]4[C@H](O)C(C)=C[C@@H](C(=O)O1)[C@]34O)O2,3.5µM,3.5µM,3.2µM,nt,nt,3.5µM
S=C(Nc1ccccc1)N1CCC(Cc2ccccc2)CC1,i,i,i,6.3µM,6.3µM,i
CCOc1ccccc1NC(=O)c1nc(SCc2ccccc2F)ncc1Cl,nt,i,i,nt,nt,nt
CN(C)CCC(=O)c1cccc(Br)c1,?,11µM,14µM,i,?,nt
CC(=O)c1cccc(Nc2ncnc3c2cnn3C)c1,nt,i,i,nt,nt,nt
Cc1cc(/C=C/c2ccc3cc(N(C)C)ccc3[n+]2C)c(C)n1-c1ccccc1,nt,nt,nt,i,4.5µM,nt
Cc1ccc(Cl)cc1N1CCN(c2nc3ccc(C(=O)c4ccccc4)cc3n3cnnc23)CC1,nt,i,i,nt,nt,nt
O=[N+]([O-])c1ccc(N=Nc2ccc(O)cc2O)cc1,?,i,?,0.63µM,?,?
O=C(/C=C/c1cccnc1)c1ccccc1O,i,i,i,?,18µM,nt
CN1/C(=C/C(=O)c2nc(S(C)(=O)=O)ncc2Cl)C(C)(C)c2ccccc21,nt,i,?,5.62µM,3.16µM,?
Cc1ccccc1OCc1nnc(SCc2cc(=O)c3ccccc3[nH]2)n1C,i,i,?,nt,nt,i
Cc1nn(C)c(C(=O)NCc2ccc(Cl)cc2)c1Cl,i,i,i,4µM,?,i
CCCN(CCC)C(=O)CSc1nc2n[nH]c(C)c2c(=N)n1-c1ccc(OCC)cc1,i,i,?,i,i,i
O=C(NC1CCCc2ccccc21)c1ccc2c(c1)sc1nc(-c3ccccc3)cn12 (centres undefined),nt,i,i,nt,nt,nt
CC(C)N(Cc1ccccc1)c1ncnc2c1nnn2C,nt,i,i,nt,nt,nt
C=C(C)C1Cc2c(C)nn(-c3cccc4ccccc34)c2C1 (centres undefined),i,i,?,?,14µM,i
O=C(CCCc1nc(-c2ccccc2)no1)Nc1cccnc1,i,i,i,?,i[10 µM],i
C=CCn1c(-c2ccccc2OC)n[nH]c1=S,i,i,i,?,11.2µM,i
CC(O)[C@@H]1NC(=O)[C@H](CCCN)NC(=O)[C@@H](Cc2c[nH]c3ccccc23)NC(=O)[C@H](Cc2ccc(O)cc2)NC(=O)[C@@H](NC(=O)[C@H](N)Cc2ccccc2)CSSC(C)(C)C(C(=O)N[C@H](C(N)=O)[C@@H](C)O)NC1=O (some centres undefined),nt,nt,nt,i,i,nt
COC(=O)Cc1ccc(NC(=S)NC(C)(C)C)cc1,i,i,?,i,?,i
Cc1cc(C(=O)Nc2cccc(-c3nc(CNC(=O)c4cc5ccccc5[nH]4)c(C)o3)c2)c(C)o1,i,nt,nt,nt,nt,nt
Cc1nn(CC(=O)Nc2cccc(C(F)(F)F)c2)c(=O)c2nn(-c3ccccc3)c(C)c12,i,i,i,nt,nt,i
CCC(CC)c1nnc(NC(=O)c2cccc(S(=O)(=O)N3CCc4ccccc43)c2)s1,i,i,?,?,15.8µM,i
COCCCNC(=O)c1ccc2c(=O)n(Cc3ccccc3OC)c(=S)[nH]c2c1,i,i,i,i,i,i
CCOc1ccc(-c2nnc(SCC(=O)Nc3ccc4c(c3)c3ccccc3n4CC)n2N)cc1,nt,i,?,22µM,?,32µM
CCCCC/C=C\C\C=C/C=C/C=C/[C@@H](O)[C@@H](O)CCCC(=O)O,nt,nt,nt,i,i,nt
Cc1ccn2cc(-c3cccc(NS(C)(=O)=O)c3)nc2c1,i,i,i,i,i,i
